The supplement of paper PMC6555819

The sequences below were run on PPARg homodimer (NR concentration 180 nM) (assay: PBM binding z-score (relative to random genomic background probes); higher = stronger binding; sequences stand for … in GC…GCGATTGACAGCGTAGAATGAAGG).
How it was run: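 Scanned fluorescence from custom Agilent 4×180K protein-binding microarrays was regression-normalized. Binding z-scores use random background probes as reference. Ligand-free nuclear receptor dimers were incubated on the arrays for 1 h and detected with antibodies against each partner (one per run).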

Row | Sequence | PBM binding z-score
1 | ATTCGGAGGACAAAGGTCAGAGCTACGCCAGTGA | 3.33
2 | GGAACGAGGGCAAGTTGATGGCAGAGTTTGATGG | 0.499
3 | AGTCAAAGTTCACTAGGTCACGTAAGATTCAGCT | 4.02
4 | TCTTGTAGATCAGGAGGTTAAGAAAGCTGGCCAA | 0.0785
5 | TAGCCTAGGTCAGATCGGTCCAGTATACGCTATA | -0.166
6 | ATCTCTAGGTAACCAAGTTCAGGGAATGCCGAAC | 0.857
7 | TCGAGTAGGTTAGGGGCGTTCAGAATGGCGTCGA | 0.542
8 | TCATATAGGTAAACAGGGGAAAGTCCGTAAGTTA | 1.18
9 | ACTATTAGTTGAGACGAGGGCAACCTATAGGTTG | 0.36
10 | CCTACTGGGCCATCAGGCCATTGATATCAACGTT | 0.142
11 | TCTCGGAGCACACGAAGGTCAGAGCTTTCCAGAG | 0.396
12 | ATCTCTAGGTAACCAAGTTCAATGAATGCCGAAC | 1.22
13 | TGGATGAGGTTAAAGATCAGGGAACGTGGCGTCG | 1.99
14 | CTCGAAAGGTCGGTTGAGGTGCGTATACGGATAA | 0.786
15 | ATCGAAAGGTCGAGCTGAGTATAGAGAAAGGGAA | 0.956
16 | ACAGACATGTGAGTGAAGGTAACTCAGCTGGACG | -0.419
17 | CAAACTAGGTCACGGAAGGTCAAAGTCGAATGAC | 7.08
18 | TAGCATAGGTCATTGGGCCAGTATAGTACGCATC | 1.56
19 | AGTCAAAGTTCATCTAGGTAACGTATGATATGCT | 2.9
20 | AGAATGAGGTTAAGATGAGGGAAACAGAATACAT | 0.984

Row | Sequence | PBM binding z-score
21 | CCTCCAAGGTCAATGCTAGGTCAGTGAAAGCATT | 4.19
22 | TCGAGTAGGTTAGGGGCAGTCAGAATGGCGTCGA | 0.763
23 | ATCGAAAGGTCGACGAGGTGTGTATACACCGTTT | 1.17
24 | CCTACTGGGCCATTCAGAGGTCTTTGATCATATG | 0.234
25 | ATCGAAACGTCGAGGTGAGTATAGAGAAAGGGAA | -0.637
26 | CCCAGCAGGCCAGGGTCACTCAAGCATTTCGCTT | 0.406
27 | CTTCCAAGGTCAATGCTAGGTCAGTGAAAGCATT | 4.08
28 | GGTACGAGGGCATTCGAGTTGATAGCATGGCGAT | -0.0678
29 | TGTCAAAGTTCAAAGGTAACGTACGTATCCACAC | 3.53
30 | GGAACGAGAGCAAAGTTGATAGCATCTGTCGACG | -0.156
31 | GCTATTAGTTGAAAGGGCAACCAAATGATTCTCG | 0.903
32 | ATATGTAGGTTACAACCGGGTCATTCAGGCTATG | 2.21
33 | TCTTGTAGATCAACAGGGGGTTAAGAAAGATCGA | 1.07
34 | CCTACTGGGCCAAAAAGCTCATTGATGCCGATAA | -0.703
35 | AGTCAAAGTTCAGGACGAGTTAACGTAAAGCACG | 1.18
36 | TGAATGAGGTTAAAGATTAGGGAACGTGGCGTCG | 0.705
37 | CAAACTAGGTCCCGAAAGGTCAAAGTCGAATGAC | 3.35
38 | CCAAGTTGGTCAGGAGGTCACACACCGGATATGA | 2.39
39 | AGTCAAAGTTCAGGACGATGTAACGTAAAGCACG | 2.13
40 | GCAACGAGGGCAAAGTTGATAGCATCTGTCGACG | 0.234
